Parameters in all cases: scale not given: direction of the effect not stated beside the values
Test [1] addresses Protein translocase subunit SecA (Escherichia coli (strain K12)) (UniProt P10408). The test can be described thus: Assay to Identify E. coli SecA ATPase Inhibitors. It counts as functional. Conditions: 30 µM.
Test [2] concerns the target T1, Ubiquitin-activating enzyme e1, putative (Leishmania donovani (strain BPK282A1)) (UniProt E9BSI1).
T1 sequence (whole entry): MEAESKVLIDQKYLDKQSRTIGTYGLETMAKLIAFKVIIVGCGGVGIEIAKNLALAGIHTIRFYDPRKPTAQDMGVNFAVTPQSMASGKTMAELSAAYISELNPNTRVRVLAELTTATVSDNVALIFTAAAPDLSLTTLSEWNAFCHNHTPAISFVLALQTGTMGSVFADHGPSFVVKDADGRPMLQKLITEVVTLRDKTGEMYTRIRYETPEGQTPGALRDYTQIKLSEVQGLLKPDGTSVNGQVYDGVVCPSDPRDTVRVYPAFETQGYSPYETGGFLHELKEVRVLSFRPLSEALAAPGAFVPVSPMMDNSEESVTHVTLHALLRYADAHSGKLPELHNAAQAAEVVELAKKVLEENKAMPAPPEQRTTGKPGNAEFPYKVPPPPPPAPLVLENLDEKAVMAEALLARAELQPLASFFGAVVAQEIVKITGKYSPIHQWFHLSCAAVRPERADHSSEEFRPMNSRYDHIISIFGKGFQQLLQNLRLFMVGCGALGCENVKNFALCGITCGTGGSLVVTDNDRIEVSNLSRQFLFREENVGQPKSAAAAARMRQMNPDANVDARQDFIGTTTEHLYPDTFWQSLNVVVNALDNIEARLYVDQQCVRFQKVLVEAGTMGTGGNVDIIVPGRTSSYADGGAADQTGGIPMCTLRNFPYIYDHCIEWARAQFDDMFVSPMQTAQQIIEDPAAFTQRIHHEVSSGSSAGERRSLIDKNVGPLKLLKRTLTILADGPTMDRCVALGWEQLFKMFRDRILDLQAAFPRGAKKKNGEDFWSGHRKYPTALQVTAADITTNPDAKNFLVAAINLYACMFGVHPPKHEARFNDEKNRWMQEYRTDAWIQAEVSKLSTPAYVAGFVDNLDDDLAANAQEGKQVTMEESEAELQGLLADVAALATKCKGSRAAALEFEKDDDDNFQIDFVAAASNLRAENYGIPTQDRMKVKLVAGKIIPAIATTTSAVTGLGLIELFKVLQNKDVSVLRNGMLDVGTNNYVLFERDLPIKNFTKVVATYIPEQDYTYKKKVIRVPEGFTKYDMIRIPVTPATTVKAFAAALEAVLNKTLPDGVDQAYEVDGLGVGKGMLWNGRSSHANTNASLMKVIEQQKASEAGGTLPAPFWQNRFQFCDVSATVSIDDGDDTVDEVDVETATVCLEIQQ
Briefly: Leishmania donovani Ubiquitin Activating Enzyme (LdE1). It counts as functional. The note with it: 30 µM.

The target of test [3] is AMP-activated protein kinase, AMPK (Homo sapiens) (UniProt P54646+O43741+P54619+Q9UGJ0+Q9Y478+Q13131+Q9UGI9). The test can be described thus: AMP-dependent Kinase enzyme assay. An in vitro enzyme assay that detects ADP turnover that is directly proportional to AMPK activity. This uses naive AMPK that is activated during the assay with MK-8722. The note with it: 30 µM. It is filed as functional.

Test [4] addresses Sialic acid-binding Ig-like lectin 9 (Homo sapiens) (UniProt Q9Y336). The test can be described thus: Hs-Siglec9 ALPHAscreen SOP 20170721. Conditions: 10 µM.
Test [5] concerns Trypanosoma cruzi. The test can be described thus: Trypanosoma cruzi phosphomannomutase and mannose-1-phosphate guanylyltransferase assay. It counts as functional. Conditions: 10 µM.
The target in test [6] is T2, Arginase-2, mitochondrial (Homo sapiens) (UniProt P78540).
T2 sequence (whole entry): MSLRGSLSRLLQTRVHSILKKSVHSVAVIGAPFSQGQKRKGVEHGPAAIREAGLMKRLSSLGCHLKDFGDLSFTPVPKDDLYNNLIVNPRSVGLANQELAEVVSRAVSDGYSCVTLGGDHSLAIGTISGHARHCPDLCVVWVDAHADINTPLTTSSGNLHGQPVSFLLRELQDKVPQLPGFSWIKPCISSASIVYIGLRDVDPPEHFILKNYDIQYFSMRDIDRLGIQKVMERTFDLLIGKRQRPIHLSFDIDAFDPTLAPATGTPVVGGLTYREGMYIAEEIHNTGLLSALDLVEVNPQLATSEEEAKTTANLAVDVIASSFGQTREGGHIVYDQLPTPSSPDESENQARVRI
The test can be described thus: in vitro enzyme assay to detect the production of urea directly proportional to the activity of Arginase II. Also: in the data most compounds retested in dose-response had high values. It counts as functional. Conditions: 33.3 µM.

Test [7] has as its target T3, Proteasome subunit beta (Trypanosoma cruzi) (UniProt O96673).
T3 sequence (whole entry): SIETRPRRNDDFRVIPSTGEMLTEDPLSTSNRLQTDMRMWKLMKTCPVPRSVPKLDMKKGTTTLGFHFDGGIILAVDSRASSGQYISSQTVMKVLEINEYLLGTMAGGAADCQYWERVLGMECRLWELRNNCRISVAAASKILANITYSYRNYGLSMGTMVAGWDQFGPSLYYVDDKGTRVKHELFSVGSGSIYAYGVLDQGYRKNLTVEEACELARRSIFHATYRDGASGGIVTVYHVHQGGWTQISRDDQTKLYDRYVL
Briefly: Trypanosoma cruzi proteasome chymotrypsin-like activity (TcProtChymo) assay. Also: in the data most compounds retested in dose-response had high values. It counts as functional. The note with it: 9.37 µM.

The species entered for test [8] is Homo sapiens. The test can be described thus: To identify inhibition of the IFN signalling (Jak-Stat) pathway via expression of an eGFP reporter gene under the control of an IFN-stimulated response element (ISRE) containing MxA promoter. It is filed as functional. Conditions: 30 µM. Background: A reporter such as luciferase makes a cellular process visible.
Test [9] addresses T4, Tyrosyl-tRNA synthetase, putative (Trypanosoma cruzi (strain CL Brener)) (UniProt Q4DSP6).
T4 sequence (whole entry): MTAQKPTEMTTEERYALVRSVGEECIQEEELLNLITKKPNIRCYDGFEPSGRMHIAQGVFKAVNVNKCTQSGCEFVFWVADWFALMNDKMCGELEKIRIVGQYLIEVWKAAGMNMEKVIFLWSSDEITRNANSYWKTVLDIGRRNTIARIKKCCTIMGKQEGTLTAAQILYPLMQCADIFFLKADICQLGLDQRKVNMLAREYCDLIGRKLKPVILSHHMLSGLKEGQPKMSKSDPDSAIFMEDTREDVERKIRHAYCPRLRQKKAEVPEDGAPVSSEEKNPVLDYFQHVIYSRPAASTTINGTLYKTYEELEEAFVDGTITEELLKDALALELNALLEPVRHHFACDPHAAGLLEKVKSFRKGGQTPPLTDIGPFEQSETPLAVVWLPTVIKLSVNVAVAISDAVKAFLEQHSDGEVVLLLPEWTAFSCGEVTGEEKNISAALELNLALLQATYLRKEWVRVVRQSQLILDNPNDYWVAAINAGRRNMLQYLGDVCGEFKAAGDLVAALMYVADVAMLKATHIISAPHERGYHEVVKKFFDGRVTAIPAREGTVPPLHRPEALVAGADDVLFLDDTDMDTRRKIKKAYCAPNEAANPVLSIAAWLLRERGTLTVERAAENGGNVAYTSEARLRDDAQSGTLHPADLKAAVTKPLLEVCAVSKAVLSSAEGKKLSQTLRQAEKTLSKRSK
The test can be described thus: Trypanosoma cruzi tyrosyl tRNA synthetase (TcYRS) _High Tyrosine SOP. Also: in the data most compounds retested in dose-response had high values. It counts as functional. The note with it: 30 µM.

Test [10] has as its target T4, Tyrosyl-tRNA synthetase, putative (Trypanosoma cruzi (strain CL Brener)). The test can be described thus: Trypanosoma cruzi tyrosyl tRNA synthetase (TcYRS) SOP. The note with it: 30 µM. It is filed as functional.
For test [11], the target named is Chromo domain-containing protein 1 (Saccharomyces cerevisiae (strain ATCC 204508 / S288c) (Baker's yeast)) (UniProt P32657). Briefly: ScCHD-1 Enzyme Inhibition Assay. Also: in the data most compounds retested in dose-response had high values. It counts as functional. Conditions: 30 µM.

For some of these results: Entries with a potency or affinity are not part of this list.

Sialic acid-binding Ig-like lectin 9 (Homo sapiens), sequence (Q9Y336 whole entry): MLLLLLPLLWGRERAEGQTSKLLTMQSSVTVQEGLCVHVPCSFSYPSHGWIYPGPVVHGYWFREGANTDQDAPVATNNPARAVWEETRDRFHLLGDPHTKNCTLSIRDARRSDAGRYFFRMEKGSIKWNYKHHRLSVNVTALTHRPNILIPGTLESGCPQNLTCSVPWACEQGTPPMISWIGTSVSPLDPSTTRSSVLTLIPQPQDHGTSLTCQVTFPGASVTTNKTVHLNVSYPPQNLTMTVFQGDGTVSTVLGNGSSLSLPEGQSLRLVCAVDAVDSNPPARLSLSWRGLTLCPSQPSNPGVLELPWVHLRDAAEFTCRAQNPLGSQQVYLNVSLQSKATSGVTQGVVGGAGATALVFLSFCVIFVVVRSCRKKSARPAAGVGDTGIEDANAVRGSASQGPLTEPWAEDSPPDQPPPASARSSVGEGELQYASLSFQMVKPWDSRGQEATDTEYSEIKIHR
Protein translocase subunit SecA (Escherichia coli (strain K12)), sequence (P10408 whole entry): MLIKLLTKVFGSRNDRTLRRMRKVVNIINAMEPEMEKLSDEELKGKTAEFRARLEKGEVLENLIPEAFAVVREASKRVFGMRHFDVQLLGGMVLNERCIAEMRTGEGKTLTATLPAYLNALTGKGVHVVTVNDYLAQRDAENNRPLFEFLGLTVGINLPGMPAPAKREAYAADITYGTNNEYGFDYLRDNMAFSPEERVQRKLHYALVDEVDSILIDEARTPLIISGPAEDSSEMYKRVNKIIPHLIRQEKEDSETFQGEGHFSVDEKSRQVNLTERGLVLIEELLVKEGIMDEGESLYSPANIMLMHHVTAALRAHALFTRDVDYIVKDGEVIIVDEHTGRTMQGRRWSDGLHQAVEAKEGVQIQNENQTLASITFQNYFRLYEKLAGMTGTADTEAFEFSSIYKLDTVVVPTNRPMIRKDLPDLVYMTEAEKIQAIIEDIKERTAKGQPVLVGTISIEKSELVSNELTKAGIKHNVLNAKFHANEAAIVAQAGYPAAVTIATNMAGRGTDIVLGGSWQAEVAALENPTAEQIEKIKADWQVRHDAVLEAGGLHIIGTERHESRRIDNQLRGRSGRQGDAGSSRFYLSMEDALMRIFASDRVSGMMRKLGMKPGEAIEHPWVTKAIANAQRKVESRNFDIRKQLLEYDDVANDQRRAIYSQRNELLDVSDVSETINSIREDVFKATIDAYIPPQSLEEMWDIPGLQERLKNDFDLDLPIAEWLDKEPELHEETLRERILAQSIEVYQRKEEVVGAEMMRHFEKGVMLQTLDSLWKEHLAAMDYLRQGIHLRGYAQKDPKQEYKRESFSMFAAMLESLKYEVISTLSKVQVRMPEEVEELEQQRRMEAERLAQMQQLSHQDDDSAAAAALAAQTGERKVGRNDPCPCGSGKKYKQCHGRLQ
Chromo domain-containing protein 1 (Saccharomyces cerevisiae (strain ATCC 204508 / S288c) (Baker's yeast)), sequence (P32657 whole entry, the tested form may be a part): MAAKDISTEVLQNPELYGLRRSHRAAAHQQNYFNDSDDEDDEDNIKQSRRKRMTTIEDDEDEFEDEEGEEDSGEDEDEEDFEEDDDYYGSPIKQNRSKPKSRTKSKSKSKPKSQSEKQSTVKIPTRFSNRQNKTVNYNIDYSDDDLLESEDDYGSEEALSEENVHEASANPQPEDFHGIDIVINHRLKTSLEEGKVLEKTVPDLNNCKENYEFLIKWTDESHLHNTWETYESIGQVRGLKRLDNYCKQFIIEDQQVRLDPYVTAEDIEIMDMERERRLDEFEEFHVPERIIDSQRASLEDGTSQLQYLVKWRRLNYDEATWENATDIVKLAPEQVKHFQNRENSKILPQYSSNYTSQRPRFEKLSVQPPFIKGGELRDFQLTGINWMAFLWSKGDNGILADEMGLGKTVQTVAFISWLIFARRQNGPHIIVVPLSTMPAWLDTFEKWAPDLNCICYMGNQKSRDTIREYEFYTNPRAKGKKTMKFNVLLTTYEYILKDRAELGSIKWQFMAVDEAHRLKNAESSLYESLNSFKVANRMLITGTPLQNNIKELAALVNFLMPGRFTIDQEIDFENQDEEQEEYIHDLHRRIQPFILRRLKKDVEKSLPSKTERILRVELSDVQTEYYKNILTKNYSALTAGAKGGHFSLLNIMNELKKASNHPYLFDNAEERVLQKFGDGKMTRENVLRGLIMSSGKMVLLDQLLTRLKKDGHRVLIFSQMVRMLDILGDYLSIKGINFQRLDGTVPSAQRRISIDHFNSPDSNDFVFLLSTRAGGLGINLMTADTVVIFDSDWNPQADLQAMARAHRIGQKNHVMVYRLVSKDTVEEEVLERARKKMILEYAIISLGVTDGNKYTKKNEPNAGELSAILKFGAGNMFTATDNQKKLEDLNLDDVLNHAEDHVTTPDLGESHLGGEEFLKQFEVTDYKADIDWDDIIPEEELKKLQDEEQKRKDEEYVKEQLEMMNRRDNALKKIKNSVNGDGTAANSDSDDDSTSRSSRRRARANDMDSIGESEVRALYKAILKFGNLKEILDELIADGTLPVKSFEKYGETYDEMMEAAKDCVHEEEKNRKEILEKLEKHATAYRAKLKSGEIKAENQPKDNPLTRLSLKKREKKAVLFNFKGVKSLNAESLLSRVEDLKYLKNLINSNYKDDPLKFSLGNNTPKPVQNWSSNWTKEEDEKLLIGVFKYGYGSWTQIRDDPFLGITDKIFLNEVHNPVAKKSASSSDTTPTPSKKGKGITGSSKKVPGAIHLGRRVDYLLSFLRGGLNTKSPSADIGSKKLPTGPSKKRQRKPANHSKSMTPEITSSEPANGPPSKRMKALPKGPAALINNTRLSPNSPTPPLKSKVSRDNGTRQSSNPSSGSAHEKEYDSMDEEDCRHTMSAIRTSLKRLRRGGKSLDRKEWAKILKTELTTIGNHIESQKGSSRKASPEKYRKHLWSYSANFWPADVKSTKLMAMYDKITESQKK

`Cc1noc(C)c1CN1C(=O)[C@H]2CC[C@@H]1CN(Cc1cccnc1N)C2`: the Percent Effect in test [1] was 0.397%; in [2], 1.39%; in test [3], 15.3%; in [4] it was -8.6%; in test [5], -8.46%; in [6], 3.53%. For the same molecule, the Percent Effect in test [7] was 23%; in test [8], 31.8%; in [9], 0%; in test [10], -5.13%; in test [11], 3.37%.

For the molecule `O=C(Cn1ccnc1)N1C[C@@H]2CC[C@H](Oc3ccccc3Cl)[C@@H]2C1`, the Percent Effect is -7.33% in test [1]; -4.05% in test [2]; 13.2% in test [3]; 1.9% in [4]; 0.198% in test [5]; -3.94% in test [6]. In addition, the Percent Effect is -1.09% in test [7]; 31.6% in test [8]; 0% in test [9]; -1.3% in [10]; 1.94% in [11].

Take `CN(c1cccnn1)C1CCN(C(=O)c2ccc3c(c2)COC3)CC1`: the Percent Effect in test [1] is -7.72%; in test [2], -44.2%; in test [3] it was 15.1%; in test [4], 5.38%; in test [5] it was 0.187%; in [6], 2.85%. Moreover, the Percent Effect in test [7] was 5.41%; in test [8] it was 9.98%; in [9], 6.8%; in [10], 12.2%; in test [11], -5.25%.

Regarding `CC(C)Nc1nc(N2CCCC2)nc2c1CN(C(C)C)CC2`, the Percent Effect was 1.43% in test [1]; -2.67% in [2]; -5.03% in [3]; 21.2% in test [4]; 4.63% in test [5]; -29.6% in test [6]. Also, the Percent Effect is 14.7% in test [7]; -15.2% in test [8]; 5.21% in test [9]; -2.5% in test [10]; -5.55% in test [11].

In the case of `COc1ccc(C(O)CNC(=O)Nc2cc(C)nn2C)cc1` (stereo unspecified), the Percent Effect in test [1] was -8.64%; in [2], 5.26%; in test [3], 3.77%; in test [4], -0.779%; in [5] it was -9.59%; in [6], -1.53%. For the same molecule, the Percent Effect in test [7] was 15.4%; in test [8] it was 20.4%; in test [9], -3.43%; in [10] it was -2.44%; in test [11] it was -6.99%.

As for `CNC(=O)CCCNCc1c(C(C)C)nn(C)c1N(C)C`, the Percent Effect in test [1] is -1.38%; in test [2] it was 0%; in test [3], -11.4%; in test [4], -8.3%; in test [5] it was -2.15%; in test [6], 2.52%. Moreover, the Percent Effect is 0.761% in test [7]; -13.6% in test [8]; -2.46% in test [9]; -1.24% in [10]; 5.41% in [11].

Regarding `Cc1ccccc1CSc1nc(N)cc(N2CC[C@@H](O)C2)n1`, the Percent Effect was -5.3% in test [1]; 16.2% in [2]; -11.2% in test [3]; 22.8% in test [4]; 7.33% in [5]; -3.23% in [6]. Besides, the Percent Effect in test [7] is 11.4%; in test [8], 28.7%; in [9], 20.4%; in test [10], 30.9%; in [11], -7.45%.

Regarding `O=C(Cc1ccc2c(c1)OCO2)N1CCCN(c2ccccc2)CC1`, the Percent Effect is -6.04% in [1]; 13.7% in test [2]; 3.46% in test [3]; 5.03% in [4]; 0.992% in [5]; -2% in test [6]. Besides, the Percent Effect is 4.54% in [7]; 10.8% in test [8]; 3.12% in test [9]; 11.1% in [10]; -0.294% in test [11].

As to `CCc1nc(CN2CCCN(c3nccs3)CC2)no1`, the Percent Effect is -2.88% in test [1]; 15.6% in test [2]; -3.3% in [3]; -7.59% in test [4]; -3.93% in test [5]; 1.78% in test [6]. For the same molecule, the Percent Effect was 12.5% in [7]; 26.3% in [8]; 3.88% in test [9]; 9.76% in [10]; -8.02% in [11].

`O=S(=O)(CCN1CCOC(Cn2cncn2)C1)c1ccccc1` (stereo unspecified): the Percent Effect is -1.18% in test [1]; 5.41% in test [2]; -4.67% in test [3]; 12.3% in [4]; 3.81% in test [5]; 2.23% in [6]. In addition, the Percent Effect in test [7] was -0.0858%; in test [8], -5.62%; in test [9] it was 0%; in [10] it was 3.7%; in [11] it was -11.6%.

In the case of `CCN1CCC(CNC(=O)NCc2cc(-c3ccc(C)cc3)no2)C1` (stereo unspecified), the Percent Effect in [1] is 0.151%; in test [2], 0%; in test [3] it was -6.65%; in test [4] it was 3.46%; in test [5] it was 3.44%; in test [6], -3.14%. Besides, the Percent Effect in test [7] is 12.2%; in test [8], 5.69%; in test [9] it was 10.9%; in [10], 25.6%; in [11], -5.52%.

The values above are taken from ChEMBL document CHEMBL3988442, “University of Dundee, Small-Polar-MMV Screening Library” (2021).
